Among the data in PubChem BioAssay (NCATS) are Potency values, retold here.

Inconclusive results are not listed. Activity calls are given as the source filed them. Calls follow the shape of the dose curve; as a rule, active = well fitted curve in the direction sought with a large enough effect; inconclusive = small, poorly fitted or top-dose-only effect, or another doubt; inactive = no such curve, though single readings can be large; an effect the other way counts as inactive or inconclusive.

Assay [1] can be described thus: Quantitative High-Throughput drug screen in 47 multiple myeloma cell lines against the NCATS MIPE library collection: KMS12BM_JCRB cell viability assay (AID 1918971). Also: nearly all actives have a fitted effect of over 35% in size. Put shortly:
(§1)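 Approved and investigational drugs from MIPE 4.0 were added by pin tool to 500 cells per well. After 48 hours at 37C, ATP-based CellTiter-Glo luminescence indicated remaining viability.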

Assay [2] can be described thus: Quantitative High-Throughput drug screen in 47 multiple myeloma cell lines against the NCATS MIPE library collection: KMS12PE_JCRB cell viability assay (AID 1918972). Also: nearly all actives have a fitted effect of over 30% in size. As to viability: series mostly up to about 46 µM. The gist of the method:
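Inhibition of cell viability is measured here. Each line was plated at 500 cells per well, treated with MIPE 4.0 drugs, kept 48 hours at 37C, then assayed for ATP content by CellTiter-Glo luminescence.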

Assay [3] in a line: Quantitative High-Throughput drug screen in 47 multiple myeloma cell lines against the NCATS MIPE library collection: NCIH929_DSMZ cell viability assay (AID 1918978). Also: nearly all actives have a fitted effect of over 35% in size. The gist of the method:
(§2)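 ATP-based luminescence (CellTiter-Glo, 5 min RT incubation) quantified surviving cells following two days' treatment with MIPE 4.0 agents at 37 °C, 5% CO2.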

The nature of assay [4]: Quantitative High-Throughput drug screen in 47 multiple myeloma cell lines against the NCATS MIPE library collection: OCIMY1_PLB cell viability assay (AID 1918979). Also: nearly all actives have a fitted effect of over 35% in size. As to viability: series mostly up to about 46 µM. The gist of the method: as §2
The nature of assay [5]: Quantitative High-Throughput drug screen in 47 multiple myeloma cell lines against the NCATS MIPE library collection: MM1R_ATCC cell viability assay (AID 1918981). Also: nearly all actives have a fitted effect of over 35% in size. Put shortly: as §2
The nature of assay [6]: Quantitative High-Throughput drug screen in 47 multiple myeloma cell lines against the NCATS MIPE library collection: KMS26_JCRB cell viability assay (AID 1918975). Also: nearly all actives have a fitted effect of over 45% in size. Put shortly:
as §1

Assay [7] can be described thus: Quantitative High-Throughput drug screen in 47 multiple myeloma cell lines against the NCATS MIPE library collection: MM1S_ATCC cell viability assay (AID 1918980). Also: nearly all actives have a fitted effect of over 45% in size. The gist of the method:
as §2

The nature of assay [8]: Quantitative High-Throughput drug screen in 47 multiple myeloma cell lines against the NCATS MIPE library collection: KMS20_JCRB cell viability assay (AID 1918973). Also: nearly all actives have a fitted effect of over 45% in size. The gist of the method:
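CellTiter-Glo luminescence (ATP) after 48 h compound exposure, 37C/5% CO2; 500 cells/well; MIPE 4.0 approved/investigational drugs pinned in; DMSO = 100%, media only = 0% viability.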

A short description of assay [9]: Quantitative High-Throughput drug screen in 47 multiple myeloma cell lines against the NCATS MIPE library collection: MMM1_PLB cell viability assay (AID 1918976). Also: nearly all actives have a fitted effect of over 35% in size. The gist of the method:
as §2

A short description of assay [10]: Quantitative High-Throughput drug screen in 47 multiple myeloma cell lines against the NCATS MIPE library collection: MOLP8_DSMZ cell viability assay (AID 1918977). Also: nearly all actives have a fitted effect of over 45% in size. Put shortly:
as §2
Potency is read from the fitted curve at half-maximal effect.

Regarding `COc1c(Cl)cc2c([nH]c3cnccc32)c1NC(=O)c1cccnc1C`, the Potency in [1] is 14.8 µM (active); in assay [2] it was 20.9 µM (active); in [3], 0.743 µM (active); in assay [5], 14.8 µM (active). In assay [4], the Potency entry is “inactive”.

As for `CS(=O)(=O)Oc1ccc2c(NC(N)=O)c(C(=O)c3ccc(Cl)cc3Cl)oc2c1`, the Potency result in assay [1], in [6], in assay [4] and in assay [5] was “inactive” in each case. Besides, the values for the Potency in assay [2], in [3] and in assay [7] were 9.35 µM (active), 9.35 µM (active) and 2.96 µM (active), respectively.

On to `CCCCNc1cc(C(=O)O)cc(S(N)(=O)=O)c1Oc1ccccc1`, for which the Potency result in [1], in [2], in [8], in assay [6], in assay [3] and in [4] was “inactive” throughout. Besides, the Potency result in assay [5] was “inactive”.

In the case of `CCOc1ccc(Cc2cc([C@@H]3O[C@H](CO)[C@@H](O)[C@H](O)[C@@H]3O)ccc2Cl)cc1`, the Potency result in assay [1], in [3], in assay [4] and in assay [5] was “inactive” throughout. In addition, the Potency in assay [2] is 26.4 µM (active).

In the case of `CO[C@@H]1[C@H](N(C)C(=O)c2ccccc2)C[C@H]2O[C@]1(C)n1c3ccccc3c3c4c(c5c6ccccc6n2c5c31)C(=O)NC4`, the Potency in assay [1] was 9.35 µM (active); in assay [2], 0.935 µM (active); in assay [8], 1.05 µM (active); in assay [6], 3.72 µM (active); in assay [3], 0.935 µM (active); in assay [4], 5.26 µM (active). Further, the results for the Potency in [7] and in assay [5] were 4.69 µM (active) and 2.09 µM (active), respectively.

For `Clc1ccc(Nc2nnc(Cc3ccncc3)c3ccccc23)cc1`, the Potency in assay [1] was 20.9 µM (active); in assay [9], 18.7 µM (active); in [3], 11.8 µM (active); in assay [7] it was 18.7 µM (active). Moreover, the Potency result in assay [2] and in assay [4] was “inactive” in each case.

For `COc1cccc2cc(-c3nc(C4CCC(C(=O)O)CC4)n4ncnc(N)c34)[nH]c12` (stereo not given), the Potency in [1] was 0.0743 µM (active); in assay [2], 0.166 µM (active); in assay [10] it was 0.418 µM (active); in assay [3] it was 0.187 µM (active); in assay [4], 1.05 µM (active); in assay [7] it was 0.469 µM (active). In assay [5], the Potency is 0.469 µM (active).

In the case of `CCCc1nn(C)c2c(=O)[nH]c(-c3cc(S(=O)(=O)N4CCN(C)CC4)ccc3OCC)nc12`, the Potency was 11.8 µM (active) in assay [1], 18.7 µM (active) in assay [8], 23.5 µM (active) in assay [9] and 20.9 µM (active) in assay [7]. Besides, in assay [2], the Potency entry is “inactive”.

As for `CNC(=O)c1ccc(C)c(-n2c(C)cc(OCc3ccc(F)cc3F)c(Br)c2=O)c1`, the Potency was 20.9 µM (active) in assay [1], 18.7 µM (active) in assay [2] and 5.9 µM (active) in assay [3].

Consider `NC[C@H](O)c1ccc(O)c(O)c1`, for which the results for the Potency in assay [1], in [7] and in assay [5] were 20.9 µM (active), 23.5 µM (active) and 5.9 µM (active), respectively. In addition, the Potency entry in assay [2], in assay [3] and in [4] was “inactive” each time.

For the compound `CCc1cncnc1N1CCN(Cc2nc3ccc(C(F)(F)F)cc3[nH]2)CC1`, the Potency in assay [1] is 14.8 µM (active); in assay [2], 2.09 µM (active); in [6], 4.18 µM (active); in assay [7] it was 18.7 µM (active); in assay [5], 18.7 µM (active). Further, the Potency entry in assay [4] is “inactive”.

As for `Cc1ccc(NC(=O)c2cccc(C(C)(C)C#N)c2)cc1Nc1ccc2ncn(C)c(=O)c2c1`, the Potency was 20.9 µM (active) in assay [1]; 5.9 µM (active) in assay [2]; 2.96 µM (active) in assay [8]; 16.6 µM (active) in assay [9]; 0.264 µM (active) in assay [4]; 6.62 µM (active) in assay [7]. Besides, the Potency in [5] is 6.62 µM (active).

For `CN1CCN(CCCN2c3ccccc3Sc3ccc(C(F)(F)F)cc32)CC1`, the Potency entry in assay [1], in [2], in assay [4] and in [5] was “inactive” each time. Also, the Potency is 16.6 µM (active) in assay [8], 2.09 µM (active) in assay [3] and 1.05 µM (active) in [7].

Take `S=C(NCc1ccc2c(c1)OCO2)N1CCN(c2ncnc3c2oc2ccccc23)CC1`: the Potency in assay [1] was 1.91 µM (active); in assay [2], 1.52 µM (active); in assay [3] it was 4.81 µM (active); in assay [4], 42.9 µM (active); in assay [7] it was 3.82 µM (active).

For the compound `CC(C)C[C@H](NC(=O)[C@@H](O)[C@H](N)Cc1ccccc1)C(=O)O`, the Potency in assay [1] was 23.5 µM (active); in assay [8] it was 11.8 µM (active); in assay [9], 20.9 µM (active); in [3], 20.9 µM (active); in assay [7], 18.7 µM (active); in [5] it was 20.9 µM (active). Besides, the Potency entry in [2] is “inactive”.

For the compound `NCCCC(N)(C(=O)O)C(F)F` (stereo not given), the Potency result in assay [1], in assay [2], in [6] and in assay [5] was “inactive” each time. Also, the Potency in assay [9] is 0.526 µM (active); in assay [3], 0.0526 µM (active); in [7], 0.105 µM (active).

Take `Oc1ccc(C2CNCCc3c2cc(O)c(O)c3Cl)cc1` (stereo not given): the Potency result in assay [1], in assay [2], in assay [8], in assay [4] and in assay [5] was “inactive” each time. Also, the figures for the Potency in [6], in assay [3] and in [7] were 1.32 µM (active), 16.6 µM (active) and 3.32 µM (active), respectively.

Consider `Cc1cc(-c2ccc(CC(=O)Nc3ccc(-c4cccnc4)cc3)cc2)ccn1`, for which the figures for the Potency in [1], in [2] and in assay [3] were 18.7 µM (active), 14.8 µM (active) and 23.5 µM (active), respectively. In addition, the Potency entry in assay [7] and in [5] was “inactive” each time.

Take `N[C@@H]1CONC1=O`: the Potency entry in [1], in assay [2], in assay [8], in assay [6], in [3] and in assay [4] was “inactive” each time. Besides, the Potency entry in assay [7] and in assay [5] was “inactive” in each case.

For the compound `CC[C@@H](C)[C@H](NC(=O)[C@H](CC1CCCCC1)NC(=O)c1ccno1)C(=O)N1CCC2(CCc3ccccc32)CC1`, the Potency in assay [1] is 9.35 µM (active); in assay [4] it was 16.6 µM (active); in assay [5], 13.2 µM (active). Also, the Potency result in [2] was “inactive”.

Regarding `COc1ccc(-c2oc3cc(OC)ccc3c2C(=O)c2ccc(C#N)cc2)cc1`, the Potency result in assay [1], in assay [8], in assay [10], in assay [4] and in assay [5] was “inactive” throughout. Moreover, the Potency in assay [2] and in assay [7] was 10.5 µM (active) each time.
